# Measurements taken from PubChem BioAssay (NCATS).
# Records with an inconclusive call do not appear. A call without a number means that no potency is given here. Activity calls are given as the source filed them. Calls come from the whole dose curve; as a rule, active = well fitted curve in the direction sought with a large enough effect; inconclusive = small, poorly fitted or top-dose-only effect, or another doubt; inactive = no such curve, though single readings can be large; an effect the other way counts as inactive or inconclusive.
# Legend:
# Furin (Homo sapiens) = Furin (Homo sapiens) (UniProt P09958); assay: Furin counterscreen qHTS for Zika virus inhibitors (AID 1347149);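 note: purified recombinant full-length human furin enzyme at 5 nM; fluorescence gain from furin cutting a BOC-RVRR-AMC peptide substrate over 15 min; top concentration of the series differs between compounds; nearly all actives have a fitted effect of over 70% in size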
# Furin (Homo sapiens), sequence (P09958 whole entry, looked up): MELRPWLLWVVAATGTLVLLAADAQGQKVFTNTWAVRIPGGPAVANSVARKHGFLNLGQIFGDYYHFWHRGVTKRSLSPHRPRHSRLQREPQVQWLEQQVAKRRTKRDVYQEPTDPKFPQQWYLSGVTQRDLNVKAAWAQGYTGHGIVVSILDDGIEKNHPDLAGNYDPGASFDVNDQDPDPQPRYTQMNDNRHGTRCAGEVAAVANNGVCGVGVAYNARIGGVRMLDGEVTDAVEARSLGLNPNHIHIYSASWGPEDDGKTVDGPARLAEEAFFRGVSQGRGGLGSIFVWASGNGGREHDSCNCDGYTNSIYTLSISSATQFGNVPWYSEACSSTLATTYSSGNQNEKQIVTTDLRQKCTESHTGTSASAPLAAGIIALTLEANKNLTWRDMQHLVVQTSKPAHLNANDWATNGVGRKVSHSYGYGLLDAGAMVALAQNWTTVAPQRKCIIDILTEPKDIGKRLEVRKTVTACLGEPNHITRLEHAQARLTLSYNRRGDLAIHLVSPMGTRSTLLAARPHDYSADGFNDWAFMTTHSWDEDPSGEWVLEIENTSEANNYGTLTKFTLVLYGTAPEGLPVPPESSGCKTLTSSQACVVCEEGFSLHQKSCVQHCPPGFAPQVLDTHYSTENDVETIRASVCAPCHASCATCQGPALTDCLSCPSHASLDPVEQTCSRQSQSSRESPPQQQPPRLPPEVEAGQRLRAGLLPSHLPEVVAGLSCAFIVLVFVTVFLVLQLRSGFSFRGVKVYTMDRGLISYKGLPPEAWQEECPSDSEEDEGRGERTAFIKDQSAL
# Outline: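 Counterscreen measures cleavage of 2 microM BOC-RVRR-AMC, below its ~15 microM Km, by 5 nM full-length human furin at pH 7.0 after a 15-min compound preincubation. Inhibition derives from the 15-min fluorescence increase at 37C.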
# [1] = test system: Zika virus NS2B-NS3 protease (unlinked); assay: Optimization of GU AMC qHTS for Zika virus inhibitors: Unlinked NS2B-NS3 protease assay (AID 1347151); note: series mostly up to about 52 µM; nearly all actives have a fitted effect of over 80% in size
# Outline: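 Noncovalent complex of NS2B hydrophilic domain and NS3 protease domain, 25 nM final, in 10 mM Tris-HCl pH 8.0, 0.01% Tween 20. AMC fluorescence change over 15 min at room temperature was fitted to a 4-parameter Hill equation.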
# [2] = test system: Zika virus NS2B-NS3 protease; assay: Primary screen GU AMC qHTS for Zika virus inhibitors (AID 1347154); note: nearly all actives have a fitted effect of over 70% in size
# Outline: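 Fluorogenic AMC-substrate cleavage by noncovalent NS2B-NS3 protease complex (25 nM, pH 8.0 Tris buffer with Tween 20) followed for 15 minutes at room temperature (~20% conversion). Percent inhibition from ex340/em450 signal change, fitted by 4-parameter Hill equation.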
# [3] = molecular target: N-terminal Xaa-Pro-Lys N-methyltransferase 1 (Homo sapiens) (UniProt Q9BV86); assay: qHTS Assay for Inhibitors of N-terminal methyltransferase 1 (NTMT1): LOPAC validation of the NTMT1 SAHH-coupled ThioGlo3 Assay (AID 1347143);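 note: SAH from peptide methylation measured as thiol fluorescence via SAHH coupling and ThioGlo3; nearly all actives have a fitted effect of over 70% in size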
# N-terminal Xaa-Pro-Lys N-methyltransferase 1 (Homo sapiens), sequence (Q9BV86 whole entry, looked up): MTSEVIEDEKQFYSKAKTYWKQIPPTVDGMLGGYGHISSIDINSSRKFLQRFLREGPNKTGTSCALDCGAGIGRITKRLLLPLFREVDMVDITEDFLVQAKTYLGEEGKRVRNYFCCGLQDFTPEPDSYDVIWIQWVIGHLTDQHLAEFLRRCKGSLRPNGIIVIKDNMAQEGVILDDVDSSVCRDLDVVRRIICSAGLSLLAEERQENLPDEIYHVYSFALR
# Outline: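 NTMT1 125nM + cpds (various conc.), 1 min RT; add SAM 100uM/SAHH 10uM/ThioGlo3 15uM (addition mix). SAHH-coupled thiol detection, Ex340/Em450, t0 and 30 min RT; signal normalized to background. LOPAC 1280-cpd pilot.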
structure (smiles),measurement,setting,value
Nc1ccn([C@@H]2O[C@H](CO)[C@@H](O)C2(F)F)c(=O)n1,Potency,Furin (Homo sapiens),inactive
same,Potency,[1],inactive
same,Potency,[2],inactive
CN(C(=O)CN(CCO)CC(=O)N(C)C(C)(C)Cc1ccccc1)C(C)(C)Cc1ccccc1,Potency,[2],inactive
CC(C)n1nc(-c2cc3cc(O)ccc3[nH]2)c2c(N)ncnc21,Potency,[2],inactive
COc1cc2c(cc1O)CC[C@@H]1[C@@H]2CC[C@]2(C)[C@@H](O)CC[C@@H]12,Potency,[1],inactive
Cc1cc(=O)n(-c2ccccc2)n1C,Potency,[2],inactive
CCCn1c(=O)[nH]c(=O)c2[nH]cnc21,Potency,[3],inactive
same,Potency,[1],inactive
O=C(OCC(O)CO)c1ccccc1Nc1ccnc2cc(Cl)ccc12 (centres undefined),Potency,[2],inactive
CNCCC(Oc1ccccc1C)c1ccccc1 (centres undefined),Potency,[3],inactive
same,Potency,[1],inactive
C[C@H]1[C@H](NC(=O)/C(=N/OC(C)(C)C(=O)O)c2csc(N)n2)C(=O)N1S(=O)(=O)O (stereo in doubt),Potency,[2],inactive
CCN1CCCC1=O,Potency,[2],inactive
CN1CCN(CCCN2c3ccccc3Sc3ccc(S(=O)(=O)N(C)C)cc32)CC1,Potency,[2],inactive
COc1cccc(OC)c1C(=O)N[C@@H]1C(=O)N2[C@@H]1SC(C)(C)[C@@H]2C(=O)O,Potency,[2],inactive
CCCOC(C(=O)OC1CCN(C)CC1)(c1ccccc1)c1ccccc1,Potency,[2],inactive
NC[C@H]1O[C@H](O[C@H]2[C@H](O)[C@@H](O[C@H]3O[C@H](CO)[C@@H](O)[C@H](N)[C@H]3O)[C@H](N)C[C@@H]2N)[C@H](N)[C@@H](O)[C@@H]1O,Potency,[2],inactive
CC1(C)O[C@@H]2[C@@H](CO[C@@]3(COS(N)(=O)=O)OC(C)(C)O[C@@H]23)O1,Potency,[2],inactive
